Most compounds without a hit are left out; they make up all but 19% or so of the library.
Shiga toxin inh = blocks Shiga toxin action in Vero cells; hit rate 9.2% among 290,000; Vero cells, Shiga toxin protein synthesis inhibition reporter; inhibition, % at 38.7 µM; in the data active = inhibition mostly above about 28%, no sharp cut-off; inactive = mostly below about 43%; also: 0% is about no effect
CHX counter = counter-screen hit for Shiga toxin inhibitors, cycloheximide; cell reporter, cycloheximide protein synthesis inhibition counterscreen; max response, %; hit rate 12% among 300,000; AID 2314; in the data active = max response mostly above about 13%, no sharp cut-off; inactive = mostly below about 14%; also: read at 38.3 µM for the half of the compounds with a filed dose; 0% is about no effect
Pf growth 48h = inhibits P. falciparum growth in the first generation, 48 h; P. falciparum luciferase growth in erythrocytes, 48 h; hit rate 5.9% among 310,000; Potency, µM (highest dose often 28.7 µM), for the others: at the top dose activity change, negative = inhibition, actives largely listed as inhibitors; AID 504832; also: potency is read from the fitted curve at half-maximal effect; % is scaled to controls: 0 for no effect and ±100 for the full control effect
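Firefly luciferase activity from engineered P. falciparum reports growth; inhibitors lower the luminescent signal. Cultures contained 2% hematocrit erythrocytes at 0.1% final parasitemia.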
LASV entry inh = blocks Lassa virus binding to or entry into cells | Lassa virus pseudotype entry inhibition, cell reporter | Potency, µM (highest dose often 37.9 µM), without a hit: top-dose activity change, negative = inhibition, usual class: inhibitors | hit rate 1.2% among 300,000; calls by dose curve; tested in HEK293 cells; also: potency is read from the fitted curve at half-maximal effect; % is scaled to controls: 0 for no effect and ±100 for the full control effect; nearly all actives have a fitted effect of over 50% in size
Pf growth 96h = P. falciparum growth inhibition at 96 hours. AID 504834. hit rate 6.9% among 320,000. Potency, µM (series often up to 28.7 µM), without a hit: at the top dose activity change, negative = inhibition, hits mostly inhibitors. P. falciparum luciferase reporter growth, 96 h; also: potency is read from the fitted curve at half-maximal effect; % is scaled to controls: 0 for no effect and ±100 for the full control effect
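Plates of compound plus infected erythrocytes (2% hematocrit, 0.05% parasitemia final) incubate 96 hours, 37 C, 5% CO2. Detection reagent added; reduced luminescence from the parasites' luciferase reporter flags inhibition.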
MARV entry inh = inhibitors of Marburg virus binding or cell entry; Marburg virus pseudotyped entry inhibition, cell reporter; Potency, µM (highest dose often 37.8 µM), without a hit: at the highest dose activity change, negative = inhibition, hits mostly inhibitors; hit rate 1.8% among 300,000; calls by dose curve; tested in HEK293 cells; also: potency is read from the fitted curve at half-maximal effect; % is scaled to controls: 0 for no effect and ±100 for the full control effect
An asterisk follows results filed as active; i = inactive; u = inconclusive; x = no result shown; [ ] = another dose, or the depositor's remark. Unless noted, calls follow the shape of the dose curve; as a rule, active = well fitted inhibition curve with a large enough effect; inconclusive = small, poorly fitted or top-dose-only effect, or another doubt; inactive = no such curve, though single readings can be large or run the other way.

SMILES	Shiga toxin inh	CHX counter	Pf growth 48h	LASV entry inh	Pf growth 96h	MARV entry inh
O=C1C2C3C=CC(C4CC34)C2C(=O)N1/N=C/c1cccs1 (stereo unspecified)	49*	51*	-29%	14%	3%	-9%
CC/C(=N/Nc1ccc(Cl)cc1)c1cnnc(SC)n1	10	6	u	18%	u	3%
Cc1cc(C=C2C(=O)c3ccccc3C2=O)c(C)n1-c1cccc(C(=O)O)c1	104*	43*	u	x	-1%	x
O=S(=O)(c1cccc2nsnc12)N1CCN(c2ncccn2)CC1	-7	-2	11%	1%	-7%	1%
CCCCOc1ccc(C(=O)N(Cc2ccco2)Cc2ccco2)cc1	x	x	x	11%[46.1 µM]	x	-1%[46.1 µM]
Cc1ccc(C)c(C2=NNC(=NCc3ccccc3)SC2)c1	32*	25	u	u	u	u
CC(C)OC(=O)CC(=O)c1sc2nc3c(cc2c1N)CN(C)CC3	-10	-2	-22%	-4%	0%	-3%
CN(C)c1ccc(C(CNC(=O)c2cccs2)N(C)C)cc1 (stereo unspecified)	51*	50*	83%	x	42%	x
COc1ccc(OC)c(NC(=O)/C=C/c2ccc(S(=O)(=O)N3CCOCC3)cc2)c1	x	x	12µM*	-10%	2.9µM*	2%
CCC(C)Nc1nc2c(c(=O)[nH]c(=O)n2C)n1Cc1ccc(F)cc1 (stereo unspecified)	x	x	x	-14%[46.1 µM]	x	-1%[46.1 µM]
Cc1ccc(OCCn2ccnc2)c(C)c1	-5	5	-7%	x	1%	x
Cc1nc(NC(=O)COc2ccc(Cl)cc2)sc1C(=O)N(C)C	-18	-1	46%	3%	-5%	-4%
N#Cc1nc(-c2ccccc2F)oc1N1CCCC1	-7	-2	29%	17%	0%	-4%
Cc1ccc(-c2cn3cccc(C)c3n2)cc1	51*	33*	-41%	u	u	u
CCOC(=O)c1cc(NC(=O)/C=C\C(=O)O)ccc1Cl	-15	14	-29%	-15%	30%	u
CC(C)(C)c1nc(N2CCN(C(=O)c3ccco3)CC2)c2nnn(Cc3ccccc3)c2n1	13	2	u	26µM*	51%	u
COc1cc(NC(=O)c2noc3c2CC(C(C)(C)C)CC3)cc(OC)c1OC (stereo unspecified)	x	x	x	5%[46.1 µM]	x	-14%[46.1 µM]
Cc1cc(C(=O)N2CCCC(N3CCN(c4cccc(C(F)(F)F)c4)CC3)C2)nn1C (stereo unspecified)	1	12	-12%	x	63%	x
Cc1nn(CC(=O)Nc2ccc(N3CCOCC3)cc2)c(C)c1Br	-4	1	44%	2%	22%	-6%
CCCCCn1c(SCc2cccc(C)c2)nc2c1c(=O)[nH]c(=O)n2C	-3	1	u	x	9.3µM*	x
Cc1ccc(S(=O)(=O)N2[C@@H](c3ccccc3)C(C(=O)O)=CC[C@H]2c2cccs2)cc1	x	x	u	x	41%	x
O=C(OC(C(=O)Nc1cccc(C(F)(F)F)c1)c1ccccc1)C1CCCCC1 (stereo unspecified)	22	1	u	u	6.6µM*	2%
CCOc1cc(NC(=O)C(C)C)c(OCC)cc1NC(=O)Nc1ccccc1	x	-1	-19%	x	12µM*	x
O=C(NNC(=O)C1CCCN(c2ncccn2)C1)c1ccc(F)cc1 (stereo unspecified)	-7	-3	0%	5%	-8%	17%
Cc1ccc(Sc2ncccc2N)cc1	x	x	x	1%	x	7%[46.1 µM]
COc1cccc(CCc2nnc(CCC(=O)N3CCCC3c3nccs3)o2)c1 (stereo unspecified)	-16	-1	-3%	x	5.9µM*	x
COc1ccc(C2N(Cc3ccccc3)CC(=O)N2/N=C(\C)c2ccccc2)cc1 (stereo unspecified)	71*	24*	10%	18%	-13%	29%
c1csc(-c2nnc(Cc3cccc4ccccc34)o2)c1	29	17*	u	10%	-23%	-2%
Cc1sc(NC(=O)C2CCCO2)c(C(N)=O)c1C (stereo unspecified)	-22	15	31%	8%	-18%	-2%
O=c1cc(-c2ccc(F)cc2F)[nH]c2ccc(F)cc12	i	21	x	x	x	x

Screening data: PubChem, National Center for Advancing Translational Sciences (NCATS)
